What all share (assay): PBM; 200 nM protein, PBS
Holding throughout (conditions): dsDNA, one strand shown

In experiment [1] the target is T1, SIX6 (Homo sapiens, UniProt O95475 114-200, T165G).
T1 sequence: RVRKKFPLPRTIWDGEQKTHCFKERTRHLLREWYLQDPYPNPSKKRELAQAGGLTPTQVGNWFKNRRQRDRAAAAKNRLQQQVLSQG

The target of experiment [2] is T2, SIX6 (Homo sapiens, UniProt O95475 114-200, T165A).
T2 sequence: T1 sequence with G52A

A further experiment deals with HESX1 (Homo sapiens, UniProt Q9UBX0 95-180).
Experiment [3] addresses MSX2 (Homo sapiens, UniProt P35548 130-214).
Experiment [4] concerns the target MSX2 (Homo sapiens, UniProt P35548 130-214, F161Y).
In experiment [5] the target is HOXA2 (Homo sapiens, UniProt O43364 129-215, R185T).
Experiment [6] has as its target T3, NKX2-6 (Homo sapiens, UniProt A6NCS4 118-204, R150C).
T3 sequence: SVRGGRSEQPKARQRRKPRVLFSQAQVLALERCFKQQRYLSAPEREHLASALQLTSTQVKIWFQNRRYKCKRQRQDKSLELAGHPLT

Experiment [7] deals with HOXA2 (Homo sapiens, UniProt O43364 129-215, R185K).
Experiment [8] deals with PROP1 (Homo sapiens, UniProt O75360 56-141).
Experiment [9] concerns the target PROP1 (Homo sapiens, UniProt O75360 56-141, R99H).
Experiment [10] addresses PROP1 (Homo sapiens, UniProt O75360 56-141, F88S).
The target of experiment [11] is HOXA2 (Homo sapiens, UniProt O43364 129-215, Y150S).
Experiment [12] concerns the target HOXA2 (Homo sapiens, UniProt O43364 129-215).
For another experiment, the target named is PITX2 (Homo sapiens, UniProt Q99697 72-157).
For experiment [13], the target named is ALX3 (Homo sapiens, UniProt O95076 139-225, N203Q).
The target of experiment [14] is ALX3 (Homo sapiens, UniProt O95076 139-225).
Experiment [15] deals with ALX3 (Homo sapiens, UniProt O95076 139-225, N203S).
The target in experiment [16] is MSX2 (Homo sapiens, UniProt P35548 130-214, R199I).
Experiment [17] deals with T4, NKX2-6 (Homo sapiens, UniProt A6NCS4 118-204).
T4 sequence: T3 sequence with C33R

Experiment [18] addresses T5, NKX2-6 (Homo sapiens, UniProt A6NCS4 118-204, F151L).
T5 sequence: T3 sequence with C33R, F34L

For experiment [19], the target named is HOXD13 (Homo sapiens, UniProt P35453 263-343, T313R).
Experiment [20] has as its target HOXD13 (Homo sapiens, UniProt P35453 263-343).
The target in experiment [21] is HOXD13 (Homo sapiens, UniProt P35453 263-343, T313A).
The target of experiment [22] is ALX3 (Homo sapiens, UniProt O95076 139-225, L168Q).
For experiment [23], the target named is ALX3 (Homo sapiens, UniProt O95076 139-225, L168V).

Where a chain is given by its changes, count along the chain named.

HOXA2 (Homo sapiens, UniProt O43364 129-215, Y150S), sequence (O43364 129-215 Y150S): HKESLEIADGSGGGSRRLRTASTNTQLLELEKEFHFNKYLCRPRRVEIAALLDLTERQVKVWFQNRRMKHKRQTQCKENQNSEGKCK
HOXA2 (Homo sapiens, UniProt O43364 129-215, R185T), sequence (O43364 129-215 R185T): as the sequence (O43364 129-215 Y150S) above, with S22Y, R57T counted along it
HOXA2 (Homo sapiens, UniProt O43364 129-215, R185K), sequence (O43364 129-215 R185K): as the sequence (O43364 129-215 Y150S) above, with S22Y, R57K counted along it
MSX2 (Homo sapiens, UniProt P35548 130-214, R199I), sequence (P35548 130-214 R199I): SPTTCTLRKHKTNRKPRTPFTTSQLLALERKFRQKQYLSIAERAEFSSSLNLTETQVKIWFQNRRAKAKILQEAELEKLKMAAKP
MSX2 (Homo sapiens, UniProt P35548 130-214), sequence (P35548 130-214): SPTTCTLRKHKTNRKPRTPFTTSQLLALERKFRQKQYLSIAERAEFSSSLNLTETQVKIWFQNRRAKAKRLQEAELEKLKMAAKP
MSX2 (Homo sapiens, UniProt P35548 130-214, F161Y), sequence (P35548 130-214 F161Y): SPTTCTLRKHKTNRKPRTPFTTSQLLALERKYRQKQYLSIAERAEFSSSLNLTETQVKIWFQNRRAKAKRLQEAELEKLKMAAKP
HESX1, sequence (Q9UBX0 95-180): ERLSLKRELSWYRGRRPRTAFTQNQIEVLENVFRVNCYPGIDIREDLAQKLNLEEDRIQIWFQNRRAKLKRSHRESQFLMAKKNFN
HOXA2 (Homo sapiens, UniProt O43364 129-215), sequence (O43364 129-215): as the sequence (O43364 129-215 Y150S) above, with S22Y counted along it
ALX3 (Homo sapiens, UniProt O95076 139-225, N203S), sequence (O95076 139-225 N203S): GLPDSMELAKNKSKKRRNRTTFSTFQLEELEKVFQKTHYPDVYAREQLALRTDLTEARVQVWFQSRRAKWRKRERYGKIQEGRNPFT
ALX3 (Homo sapiens, UniProt O95076 139-225, N203Q), sequence (O95076 139-225 N203Q): as the sequence (O95076 139-225 N203S) above, with S65Q counted along it
ALX3 (Homo sapiens, UniProt O95076 139-225), sequence (O95076 139-225): as the sequence (O95076 139-225 N203S) above, with S65N counted along it
PROP1 (Homo sapiens, UniProt O75360 56-141), sequence (O75360 56-141): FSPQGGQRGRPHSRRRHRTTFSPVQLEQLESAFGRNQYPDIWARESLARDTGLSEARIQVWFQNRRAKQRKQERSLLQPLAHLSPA
PROP1 (Homo sapiens, UniProt O75360 56-141, R99H), sequence (O75360 56-141 R99H): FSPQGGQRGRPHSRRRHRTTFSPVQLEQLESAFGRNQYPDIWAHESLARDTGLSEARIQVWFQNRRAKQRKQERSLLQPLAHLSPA
HOXD13 (Homo sapiens, UniProt P35453 263-343), sequence (P35453 263-343): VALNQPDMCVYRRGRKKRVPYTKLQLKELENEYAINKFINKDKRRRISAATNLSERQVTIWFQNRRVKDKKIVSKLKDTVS
HOXD13 (Homo sapiens, UniProt P35453 263-343, T313A), sequence (P35453 263-343 T313A): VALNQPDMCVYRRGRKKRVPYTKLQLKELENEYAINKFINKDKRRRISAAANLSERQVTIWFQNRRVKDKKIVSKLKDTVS
ALX3 (Homo sapiens, UniProt O95076 139-225, L168Q), sequence (O95076 139-225 L168Q): as the sequence (O95076 139-225 N203S) above, with L30Q, S65N counted along it
HOXD13 (Homo sapiens, UniProt P35453 263-343, T313R), sequence (P35453 263-343 T313R): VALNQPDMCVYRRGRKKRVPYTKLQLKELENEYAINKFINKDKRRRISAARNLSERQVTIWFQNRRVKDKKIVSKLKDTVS
PROP1 (Homo sapiens, UniProt O75360 56-141, F88S), sequence (O75360 56-141 F88S): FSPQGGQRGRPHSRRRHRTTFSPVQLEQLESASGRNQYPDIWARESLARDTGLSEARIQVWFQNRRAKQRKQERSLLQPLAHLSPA
ALX3 (Homo sapiens, UniProt O95076 139-225, L168V), sequence (O95076 139-225 L168V): as the sequence (O95076 139-225 N203S) above, with L30V, S65N counted along it

For AGTGACAC, the binding signal in the experiment with SIX6 [1] is 10.6 upbm affinity estimate (log intensity, higher = more binding, comparable within an allelic series); in the experiment with SIX6 [2], 10.5 upbm affinity estimate (log intensity, higher = more binding, comparable within an allelic series).
As to GACACCTA, the binding signal with SIX6 [1] was 10.6 upbm affinity estimate (log intensity, higher = more binding, comparable within an allelic series); with SIX6 [2], 10.5 upbm affinity estimate (log intensity, higher = more binding, comparable within an allelic series).
Turning to TCATATCA, in the experiment with SIX6 [1], the binding signal was 11.2 upbm affinity estimate (log intensity, higher = more binding, comparable within an allelic series).
For the sequence GAGAATGA, the binding signal with HESX1 was 7.23 upbm affinity estimate (log intensity, higher = more binding, comparable within an allelic series).
For AAGTGTCA, the binding signal with SIX6 [1] is 10.5 upbm affinity estimate (log intensity, higher = more binding, comparable within an allelic series); with SIX6 [2], 10.5 upbm affinity estimate (log intensity, higher = more binding, comparable within an allelic series); in the experiment with MSX2 [3], 10.6 upbm affinity estimate (log intensity, higher = more binding, comparable within an allelic series); with MSX2 [4] it was 10.5 upbm affinity estimate (log intensity, higher = more binding, comparable within an allelic series).
With CCGACACC, the binding signal is 10.4 upbm affinity estimate (log intensity, higher = more binding, comparable within an allelic series) with SIX6 [1] and 10.3 upbm affinity estimate (log intensity, higher = more binding, comparable within an allelic series) with SIX6 [2].
Regarding AAGACACC, in the experiment with SIX6 [1], the binding signal is 10.6 upbm affinity estimate (log intensity, higher = more binding, comparable within an allelic series).
In the case of CCCCCACG, the binding signal was 6.91 upbm affinity estimate (log intensity, higher = more binding, comparable within an allelic series) in the experiment with HOXA2 [5]; 9.26 upbm affinity estimate (log intensity, higher = more binding, comparable within an allelic series) with NKX2-6 [6]; 9.95 upbm affinity estimate (log intensity, higher = more binding, comparable within an allelic series) in the experiment with HOXA2 [7]; 6.48 upbm affinity estimate (log intensity, higher = more binding, comparable within an allelic series) with PROP1 [8]; 6.59 upbm affinity estimate (log intensity, higher = more binding, comparable within an allelic series) in the experiment with PROP1 [9]; 6.32 upbm affinity estimate (log intensity, higher = more binding, comparable within an allelic series) with PROP1 [10]. Besides, the binding signal with HOXA2 [11] is 10.4 upbm affinity estimate (log intensity, higher = more binding, comparable within an allelic series); in the experiment with HOXA2 [12] it was 6.93 upbm affinity estimate (log intensity, higher = more binding, comparable within an allelic series).
As for ATTACACC, the binding signal with SIX6 [1] was 10.7 upbm affinity estimate (log intensity, higher = more binding, comparable within an allelic series); with SIX6 [2], 10.7 upbm affinity estimate (log intensity, higher = more binding, comparable within an allelic series); with PITX2 it was 9.68 upbm affinity estimate (log intensity, higher = more binding, comparable within an allelic series).
Take AGGTGTAA: the binding signal in the experiment with SIX6 [1] was 10.5 upbm affinity estimate (log intensity, higher = more binding, comparable within an allelic series).
As to CGTATTAC, the binding signal was 9.06 upbm affinity estimate (log intensity, higher = more binding, comparable within an allelic series) in the experiment with HOXA2 [5]; 8.19 upbm affinity estimate (log intensity, higher = more binding, comparable within an allelic series) with ALX3 [13]; 9.9 upbm affinity estimate (log intensity, higher = more binding, comparable within an allelic series) with ALX3 [14]; 8.23 upbm affinity estimate (log intensity, higher = more binding, comparable within an allelic series) with ALX3 [15]; 9.08 upbm affinity estimate (log intensity, higher = more binding, comparable within an allelic series) with HOXA2 [12].
With TAACTTGA, the binding signal with HESX1 is 7.21 upbm affinity estimate (log intensity, higher = more binding, comparable within an allelic series).
In the case of CGCCACGC, the binding signal with HOXA2 [5] was 7.14 upbm affinity estimate (log intensity, higher = more binding, comparable within an allelic series); with MSX2 [16], 9.28 upbm affinity estimate (log intensity, higher = more binding, comparable within an allelic series); with NKX2-6 [17] it was 9.43 upbm affinity estimate (log intensity, higher = more binding, comparable within an allelic series); in the experiment with HOXA2 [7], 10.1 upbm affinity estimate (log intensity, higher = more binding, comparable within an allelic series); in the experiment with MSX2 [3] it was 9.35 upbm affinity estimate (log intensity, higher = more binding, comparable within an allelic series); with NKX2-6 [18], 9.12 upbm affinity estimate (log intensity, higher = more binding, comparable within an allelic series). Besides, the binding signal is 9.31 upbm affinity estimate (log intensity, higher = more binding, comparable within an allelic series) with MSX2 [4]; 10.3 upbm affinity estimate (log intensity, higher = more binding, comparable within an allelic series) in the experiment with HOXA2 [11]; 7.2 upbm affinity estimate (log intensity, higher = more binding, comparable within an allelic series) with HOXA2 [12].
For AATTTATG, the binding signal is 10.1 upbm affinity estimate (log intensity, higher = more binding, comparable within an allelic series) with HOXA2 [5]; 10.7 upbm affinity estimate (log intensity, higher = more binding, comparable within an allelic series) in the experiment with HOXD13 [19]; 11.9 upbm affinity estimate (log intensity, higher = more binding, comparable within an allelic series) with HOXA2 [7]; 11.6 upbm affinity estimate (log intensity, higher = more binding, comparable within an allelic series) with HOXD13 [20]; 11.5 upbm affinity estimate (log intensity, higher = more binding, comparable within an allelic series) in the experiment with HOXD13 [21]; 10.9 upbm affinity estimate (log intensity, higher = more binding, comparable within an allelic series) in the experiment with HOXA2 [11]. The binding signal with HOXA2 [12] is 10.1 upbm affinity estimate (log intensity, higher = more binding, comparable within an allelic series).
Take CCCCCCCA: the binding signal was 7.25 upbm affinity estimate (log intensity, higher = more binding, comparable within an allelic series) with HOXA2 [5]; 7.7 upbm affinity estimate (log intensity, higher = more binding, comparable within an allelic series) with ALX3 [13]; 9.99 upbm affinity estimate (log intensity, higher = more binding, comparable within an allelic series) with HOXA2 [7]; 7.68 upbm affinity estimate (log intensity, higher = more binding, comparable within an allelic series) with ALX3 [14]; 7.68 upbm affinity estimate (log intensity, higher = more binding, comparable within an allelic series) with ALX3 [22]; 7.64 upbm affinity estimate (log intensity, higher = more binding, comparable within an allelic series) with ALX3 [23]. Further, the binding signal with HOXA2 [11] is 10.2 upbm affinity estimate (log intensity, higher = more binding, comparable within an allelic series); with ALX3 [15], 7.67 upbm affinity estimate (log intensity, higher = more binding, comparable within an allelic series); with HOXA2 [12], 7.37 upbm affinity estimate (log intensity, higher = more binding, comparable within an allelic series).
For the sequence GCTAATCA, the binding signal with HOXA2 [5] is 12.5 upbm affinity estimate (log intensity, higher = more binding, comparable within an allelic series); with MSX2 [16], 11 upbm affinity estimate (log intensity, higher = more binding, comparable within an allelic series).
Regarding GCATAAAC, the binding signal in the experiment with HESX1 was 7.44 upbm affinity estimate (log intensity, higher = more binding, comparable within an allelic series).
With ACGATCAA, the binding signal with HESX1 is 7.32 upbm affinity estimate (log intensity, higher = more binding, comparable within an allelic series).
Regarding CCGCCGCA, the binding signal is 7.15 upbm affinity estimate (log intensity, higher = more binding, comparable within an allelic series) with HOXA2 [5]; 9.56 upbm affinity estimate (log intensity, higher = more binding, comparable within an allelic series) with MSX2 [16]; 10.1 upbm affinity estimate (log intensity, higher = more binding, comparable within an allelic series) with HOXA2 [7]; 9.59 upbm affinity estimate (log intensity, higher = more binding, comparable within an allelic series) in the experiment with MSX2 [3]; 9.59 upbm affinity estimate (log intensity, higher = more binding, comparable within an allelic series) with MSX2 [4]; 10.4 upbm affinity estimate (log intensity, higher = more binding, comparable within an allelic series) in the experiment with HOXA2 [11]. Also, the binding signal with HOXA2 [12] was 7.05 upbm affinity estimate (log intensity, higher = more binding, comparable within an allelic series).
On to AAGTAGAG, for which the binding signal with HESX1 was 7.4 upbm affinity estimate (log intensity, higher = more binding, comparable within an allelic series).

These data come from article PMC11006913.
